Test [1] has as its target Aldehyde dehydrogenase, mitochondrial (Homo sapiens) (UniProt P05091). In words: qHTS for Inhibitors of the Aldehyde Dehydrogenase Family (ALDH2) Confirmatory screens (AID 2061303; active means well fitted inhibition curve with a large enough effect; title and protocol of this record describe different tests; further: nearly all actives have a fitted effect of over 45% in size; further: potency means the concentration at half of the fitted maximal effect). (In general: Quantitative high-throughput screening tests each substance at several concentrations.)
Test [2] can be described thus: qHTS for Inhibitors of the Aldehyde Dehydrogenase Family (ALDH1A2, ALDH1A3, ALDH2, ALDH3A1) (AID 2061307). Further: nearly all actives have a fitted effect of over 50% in size. On Potency: test system not described further here; potency means the concentration at half of the fitted maximal effect.
In test [3] the target is Retinal dehydrogenase 2 (Homo sapiens) (UniProt O94788). In words: qHTS for Inhibitors of the Aldehyde Dehydrogenase Family (ALDH1A2) Confirmation screens (AID 2061314). Further: nearly all actives have a fitted effect of over 65% in size. Further: potency means the concentration at half of the fitted maximal effect.
Test [4] addresses Aldehyde dehydrogenase 1A1 (Homo sapiens) (UniProt P00352). In words: qHTS for Inhibitors of the Aldehyde Dehydrogenase Family (ALDH1A1) Confirmatory screens (AID 2061316). Further: nearly all actives have a fitted effect of over 65% in size. Further: potency means the concentration at half of the fitted maximal effect.
Test [5] addresses Retinaldehyde dehydrogenase 3 (Homo sapiens) (UniProt P47895). Kind of test: qHTS for Inhibitors of the Aldehyde Dehydrogenase Family (ALDH1A3) Primary screen (AID 2061315).
The nature of test [6]: BET inhibitor-based combinations targeting novel dependencies in MECOM-rearranged (r) AML: MV-4-11 cell line (AID 2202233). Further: nearly all actives have a fitted effect of over 45% in size. The procedure, abridged: (§1)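 Using pin-tool transfer, drugs were added in 11 doses to cells (500/well), incubated 48 hr, and assessed with CellTiter-Glo. Z-AUC is a mean-centring transformation applied separately to each screened line.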
The nature of test [7]: BET inhibitor-based combinations targeting novel dependencies in MECOM-rearranged (r) AML: HNT-34 cell line (AID 2202234). Further: nearly all actives have a fitted effect of over 35% in size. The procedure, abridged:
as §1

Test [8] is described as follows: BET inhibitor-based combinations targeting novel dependencies in MECOM-rearranged (r) AML: UCSD-AML1 cell line (AID 2202235). Further: series mostly up to about 46 µM; nearly all actives have a fitted effect of over 40% in size. The procedure, abridged: as §1
The nature of test [9]: BET inhibitor-based combinations targeting novel dependencies in MECOM-rearranged (r) AML: AML-191 cell line (AID 2202236; further: nearly all actives have a fitted effect of over 35% in size). The procedure, abridged: (§2)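 Viability of cells (500 per well) is scored by luminescent CellTiter-Glo at 48 hr post-dosing. Eleven-point titrations are normalized to DMSO and empty controls and reduced to AUC values.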
Test [10] is described as follows: BET inhibitor-based combinations targeting novel dependencies in MECOM-rearranged (r) AML: AML-194 cell line (AID 2202237; further: nearly all actives have a fitted effect of over 40% in size). The procedure, abridged: as §2
In test [11] the target is Aldehyde dehydrogenase, mitochondrial (Homo sapiens) (UniProt P05091). In words: qHTS for Inhibitors of the Aldehyde Dehydrogenase Family (ALDH2) Primary screen (AID 2061308). Further: nearly all actives have a fitted effect of over 55% in size.
The target in test [12] is Retinaldehyde dehydrogenase 3 (Homo sapiens) (UniProt P47895). In words: qHTS for Inhibitors of the Aldehyde Dehydrogenase Family (ALDH1A3) Confirmatory screens (AID 2061311). Further: nearly all actives have a fitted effect of over 60% in size.

Several values for one entry are separate records, joined by “and”; a condition that tells them apart may be missing. Equal entries are not always repeated. Results filed as inconclusive are left out. Activity calls are given as the source filed them. Unless noted, the call rests on the fitted dose curve; in most records, active means well fitted curve in the direction sought with a large enough effect; inconclusive means small, poorly fitted or top-dose-only effect, or another doubt; inactive means no such curve, though single readings can be large; an effect the other way counts as inactive or inconclusive.

Regarding `CCc1nc2nc(C)cc(Nc3ccc(Br)cc3F)n2n1`, the Potency entry in [1], in test [2], in [3] and in test [4] was “inactive” each time.
On to `O=C(OCC#CCSc1nnc(-c2ccco2)o1)c1ccc(F)cc1`, for which the Potency is 15.9 µM (active) in [1] and 8.96 µM (active) in test [4]. Further, the Potency entry in test [2] and in test [5] was “inactive” each time.
Consider `Cc1csc2c(N[C@@H](C)CN3CCN(S(=O)(=O)c4ccc(Cl)c(Cl)c4)CC3)ncnc12`, for which the Potency is 12.6 µM (active) in test [1]; 708 nM (active) and 224 nM (active) in [2]; 8.96 µM (active) in test [4]. Also, the Potency result in test [5] was “inactive”.
Consider `CCOc1ccc(NC(=O)C2CCN(c3cnn(Cc4ccccc4)c(=O)c3)C2)cc1` (stereo unspecified), for which the Potency entry in test [1], in test [2] and in test [3] was “inactive” each time.
As for `Cc1ccc(OCCn2c(CCNC(=O)c3ccc([N+](=O)[O-])cc3)nc3ccccc32)cc1`, the Potency in test [1] was 22.5 µM (active); in [4] it was 17.9 µM (active). Also, the Potency result in test [2], in test [3] and in test [5] was “inactive” in each case.
On to `COc1cccc(Cc2nc3ccccc3nc2SCC(=O)N2CCN(c3ccccc3)CC2)c1`, for which the Potency entry in test [1], in test [2], in [3] and in [4] was “inactive” each time.
In the case of `O=S1(=O)N=C(Oc2ccccc2Br)c2ccccc21`, the Potency entry in test [1], in [2] and in test [5] was “inactive” throughout.
Consider `N#Cc1cccc(N2CCN(Cc3ccc(F)c(Cl)c3F)CC2)n1`, for which the Potency is 15.8 µM (active) in test [1], 4.58 µM (active) in [2] and 14.5 µM (active) in test [4].
For `Cc1ccc(OCCn2c(CCNC(=O)c3ccc(N)cc3)nc3ccccc32)cc1`, the Potency in test [1] is 10.1 µM (active); in test [2] it was 0.896 µM (active); in [3] it was 7.98 µM (active); in [4], 3.18 µM (active). Besides, in test [5], the Potency result was “inactive”.
In the case of `COc1ccc(CC(=O)Nc2c(C(=O)N3CCN(c4ccccc4)CC3)oc3ccccc23)cc1OC`, the Potency entry in [1], in [2] and in test [3] was “inactive” throughout.
Turning to `CC(C)(C)OC(=O)N1CCN(c2ccc(NCc3cnc(-c4ccc(C#N)cc4)s3)cc2)CC1`, the values for the Potency in [1], in test [2] and in test [4] were 1.79 µM (active), 2.83 µM (active) and 11.3 µM (active), respectively. Besides, the Potency entry in test [3] and in test [5] was “inactive” each time.
Consider `O=c1[nH]c2ccc(NCc3ccc(-c4ccccc4F)o3)cc2[nH]1`, for which the results for the Potency in [1] and in test [2] were 0.576 µM (active) and 4.47 µM (active), respectively. In [3], the Potency entry was “inactive”.
Take `N#Cc1cccc(NC(=S)N[C@H]2CO[C@H]3[C@@H]2OC[C@@H]3n2nnnc2Oc2cccc(N3CCOCC3)c2)c1`: the Potency entry in [1] and in test [3] was “inactive” throughout. Besides, the Potency in [2] is 6.31 µM (active); in [4] it was 10.2 µM (active).
On to `O=C(Nc1ccc(Cl)c(Cl)c1)Nc1cccc(-c2ccncc2)n1`, for which the Potency result in [1], in test [2], in [3], in test [5] and in [4] was “inactive” each time.
With `Cc1ccc(C(=O)NC2CCN(Cc3cccc(-c4cccc(C)c4)c3)CC2)cc1`, the Potency entry in [1], in [2], in [3] and in [4] was “inactive” throughout.
Take `COc1ccnc(NC(=S)N2CCN(c3ccccc3C(F)(F)F)CC2)c1`: the Potency result in test [1] is “inactive”. Moreover, the Potency in test [2] was 14.1 µM (active); in test [3], 11.3 µM (active); in test [4], 5.65 µM (active).
As for `O=Cc1ccc(-c2ccc3ncnc(NCc4cccs4)c3c2)o1`, the Potency in test [1] was 11.3 µM (active). Besides, the Potency entry in [2], in test [3] and in test [5] was “inactive” throughout.
`Cc1cc(-c2nnc3n2CCCCC3)c(C)n1-c1ccc(Br)cc1`: the Potency entry in test [1], in [2] and in test [5] was “inactive” in each case. Further, the Potency in test [4] is 12.7 µM (active).
As for `CCOc1ccc(-c2cc(C(=O)NCCc3ccc(C)cc3)c3ccccc3n2)cc1`, the Potency result in test [1], in [2], in [3] and in test [4] was “inactive” throughout.
On to `OCc1ccc(-c2ccc3ncnc(N4CCOCC4)c3c2)o1`, for which the Potency is 11.3 µM (active) in test [1], 1 µM (active) in test [2] and 3.18 µM (active) in test [4]. For the same compound, in test [5], the Potency result is “inactive”.
Turning to `N#Cc1ccc(-c2ccc(CNc3ccc(N4CCN5CCCCC5C4)cc3)o2)cc1` (stereo unspecified), the Potency was 0.0252 µM (active) in test [1], 0.449 µM (active) in [2] and 8.96 µM (active) in test [4]. In addition, the Potency result in test [3] and in test [5] was “inactive” throughout.
Consider `O=C1CCCC2=C1C(c1ccccc1Cl)N=C(c1ccccn1)N2` (stereo unspecified), for which the Potency entry in test [1], in test [2] and in test [5] was “inactive” throughout.
In the case of `O=C(Nc1cccc(-c2nc3cc(Cl)ccc3o2)c1)c1cc([N+](=O)[O-])ccc1N1CCOCC1`, the Potency entry in [1], in test [2], in test [3] and in test [4] was “inactive” in each case.
Take `COc1cccc(-c2ccc(CN3CCCC(NC(=O)Nc4ccccc4)C3)cc2)c1` (stereo unspecified): the Potency entry in [1] and in [3] was “inactive” each time. The Potency in test [2] is 12.6 µM (active).
For `Cc1ccc(CSc2ccc3nnc(CCNS(=O)(=O)c4ccc(C)cc4)n3n2)cc1`, the Potency result in [1], in [2] and in [3] was “inactive” throughout.
For the compound `COc1cc(NC(=S)N2CCN(c3cccc(C(F)(F)F)c3)CC2)nc2ccccc12`, the Potency in test [1] is 25.1 µM (active); in [3] it was 7.94 µM (active). The Potency entry in test [2] and in [5] was “inactive” each time.
Take `COc1cc(/C=C(\C#N)C(=O)Nc2nnc(C(F)(F)F)s2)ccc1OCc1ccc(C(F)(F)F)cc1C(F)(F)F`: the Potency result in test [1], in test [2], in test [3], in test [4], in test [6] and in test [7] was “inactive” throughout. Besides, the Potency entry in [8], in [9] and in test [10] was “inactive” in each case.
In the case of `COc1ccc(NC(=O)O[C@@H]2CO[C@H]3[C@@H]2OC[C@@H]3n2nnnc2SCc2ccco2)cc1`, in [1], the Potency entry is “inactive”. Besides, the Potency in [2] is 12.9 µM (active); in test [4] it was 10.2 µM (active).
For the compound `COc1cc2c(cc1O)C(c1ccc(O)cc1)C(C)C(C)C2` (stereo unspecified), the Potency entry in test [1] and in test [11] was “inactive” in each case.
With `Cc1cc(C=CC#N)cc(C)c1Nc1nc(Nc2ccc3c(c2)CCC3)c2[nH]cnc2n1`, the Potency entry in test [1], in [11], in [12], in test [3] and in test [5] was “inactive” in each case.
Consider `O=C(/C=C/c1ccc([N+](=O)[O-])o1)Nc1cccc([S+](=O)([O-])Nc2ccccc2F)c1`, for which the Potency entry in test [1], in test [11], in [12] and in [5] was “inactive” each time. Moreover, the Potency in test [3] and in [4] was 7.98 µM (active) each time.
